Tau filament bind = binds recombinant human tau filaments | actives 2% (n = 71,000) | AID 596 | recombinant tau filaments, thioflavin S fluorescence, 15 h; filaments grown with octadecylsulfate alongside compound | Potency, µM (titrated, usually from 57.1 µM), for the others: at the top dose activity change, negative = inhibition;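 further: on the % scale 0 is the no-effect control and ±100 the full control effect; actives lower thioflavin S fluorescence by blocking filaments or displacing dye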
Target sequence (P10636 whole entry, looked up): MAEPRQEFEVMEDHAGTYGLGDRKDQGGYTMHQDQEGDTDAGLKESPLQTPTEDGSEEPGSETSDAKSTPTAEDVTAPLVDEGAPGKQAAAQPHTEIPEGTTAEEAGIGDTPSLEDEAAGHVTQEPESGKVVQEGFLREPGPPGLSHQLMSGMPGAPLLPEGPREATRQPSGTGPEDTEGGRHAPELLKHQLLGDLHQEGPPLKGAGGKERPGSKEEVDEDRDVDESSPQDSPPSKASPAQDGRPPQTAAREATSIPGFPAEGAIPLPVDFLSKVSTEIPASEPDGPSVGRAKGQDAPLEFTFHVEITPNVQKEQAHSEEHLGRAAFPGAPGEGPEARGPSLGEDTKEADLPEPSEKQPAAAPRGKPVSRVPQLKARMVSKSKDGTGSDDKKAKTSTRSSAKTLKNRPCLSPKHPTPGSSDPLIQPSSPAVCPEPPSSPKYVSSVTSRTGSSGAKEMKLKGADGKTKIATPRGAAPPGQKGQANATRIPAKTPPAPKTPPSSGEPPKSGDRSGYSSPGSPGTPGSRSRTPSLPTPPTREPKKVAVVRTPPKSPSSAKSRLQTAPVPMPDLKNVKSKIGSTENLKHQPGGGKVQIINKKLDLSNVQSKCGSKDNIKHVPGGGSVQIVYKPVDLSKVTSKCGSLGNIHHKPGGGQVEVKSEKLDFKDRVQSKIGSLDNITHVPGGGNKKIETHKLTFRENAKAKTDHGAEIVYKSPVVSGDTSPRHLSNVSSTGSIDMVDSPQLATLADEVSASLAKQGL
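ThS-based fibril read: tau 1 uM final, inducer ODS 30 uM final, 37 C for 15 h, ex 450/em 510 nm.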
Pol III holo inh = inhibitors of bacterial DNA polymerase III holoenzyme; actives 0.25% (n = 71,000); reconstituted DNA polymerase III holoenzyme replication, biochemical; AID 603; Potency, µM (top dose mostly 57.1 µM), inactives show top-dose activity change, negative = inhibition; further: on the % scale 0 is the no-effect control and ±100 the full control effect
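Reconstituted *E. coli* holoenzyme (0.35 nM Pol III, 1 nM beta, 154 nM SSB, 2 nM primase) was preincubated with compound for 15 min at RT. Synthesis on 1.4 nM ssM13Gori ran 35 min, then was stopped with PicoGreen/EDTA and read as dsDNA fluorescence.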
Hsp90 Hop PPI = changes Hsp90-Hop TPR2A binding signal, up or down. AlphaScreen TPR2A-His6 binding biotin-Hsp90 C-terminal peptide. Potency, µM (series often up to 57 µM), without a hit: at the highest dose activity change, negative = inhibition. actives 0.44% (n = 71,000). AID 595; active means well fitted curve in either direction with a large enough effect; inconclusive means small, poorly fitted or top-dose-only effect, or another doubt; further: on the % scale 0 is the no-effect control and ±100 the full control effect
HEK293 cAMP ctrl = raises cAMP in parental HEK293 cells, TSHR agonist counter-screen. actives 2.5% (n = 73,000). AID 938. parental HEK293 CNG cAMP sensor, membrane potential fluorescence. Potency, µM (doses to about 57.1 µM), for the others: at the top dose activation, actives largely listed as activators; further: % of control where 0% means no effect; nearly all actives have a fitted effect of over 55% in size
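Parental HEK 293 cells stably expressing a cAMP-gated CNG channel were loaded with membrane potential dye containing 100 uM RO 20-1724 for 60 min. Compound added for 30 min; depolarization read as fluorescence intensity at 590 nm.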
TSHR agonist = agonists of human thyroid stimulating hormone receptor; P16473; HEK293-CNG-TSHR cells (CNG channel as cAMP sensor), membrane potential dye, cAMP; Potency, µM (top dose mostly 57.1 µM), inactives show at the highest dose activation, usual class: activators; actives 0.48% (n = 73,000); active means well fitted activation curve with a large enough effect in the main read-out, with a control signal flat, not every such curve was filed as active; inconclusive means small, poorly fitted or top-dose-only effect, or a change in a side signal; inactive means no such curve, though single readings can be large or run the other way; % of control where 0% means no effect;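 further: the control signal comes from parental cells without the receptor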
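cAMP rise detected as CNG-channel membrane depolarization by fluorescent dye (emission 590 nm), 30 min after compound, following 60 min dye loading containing 100 uM RO 20-1724 at room temperature. Cells: TSHR/CNG HEK 293, with parental CNG HEK 293 as control.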
* marks the source's active call; other numbers are inactive results; ! = not active in a repeat; [ ] = remark or other dose. Rows were chosen to be rich in hits. Some 5.1% of all compounds tested hit in one or more screens of this group. Unless noted, the call rests on the fitted dose curve; in most records, active means well fitted curve in the direction sought with a large enough effect; inconclusive means small, poorly fitted or top-dose-only effect, or another doubt; inactive means no such curve, though single readings can be large; an effect the other way counts as inactive or inconclusive. Potency means the concentration at half of the fitted maximal effect.

What do the screens show for `O=C(NC1CCCC1)C(c1cccs1)N(Cc1ccco1)C(=O)Cn1nnc(-c2cccs2)n1` (stereo not drawn)?
Tau filament bind: 18.8%; Pol III holo inh: 1.1%; Hsp90 Hop PPI: 0.0%; HEK293 cAMP ctrl: 20µM*; TSHR agonist: inconclusive

How did COC(=O)[C@@H]1O[C@@H](c2c(OC)c(OC)c(C)c(OC)c2OC)[C@H](C)[C@@H](O)[C@@H]1C do in these assays?
HEK293 cAMP ctrl: -6.9%[11.4 µM]; TSHR agonist: 1.7%[11.4 µM]

What do the screens show for `COC(=O)[C@@]1(Cc2ccc(F)cc2)[C@H]2c3cc(C(=O)N(C)C)n(CCF)c3C[C@H]2CN1C(=O)c1ccccc1`?
Tau filament bind: 7.7%; Pol III holo inh: -2.5%; Hsp90 Hop PPI: inconclusive; HEK293 cAMP ctrl: inconclusive; TSHR agonist: inconclusive

How did Cc1ccc2c(c1)c1c3n2CCN=C3CCC1 do in these assays?
Tau filament bind: 12.6µM*; Pol III holo inh: -0.5%; Hsp90 Hop PPI: -9.2%; HEK293 cAMP ctrl: 7.0%; TSHR agonist: -13.7%

How did N#C[C@@H](Cc1ccc(O)c(O)c1)C(=O)N1CCc2ccccc21 do in these assays?
Tau filament bind: -4.6%; Pol III holo inh: -12.6%; Hsp90 Hop PPI: 6.31µM*; HEK293 cAMP ctrl: -15.0%; TSHR agonist: -1.5%

Results for O=c1[nH]ncc2c3ccccc3n(Cc3ccc(F)cc3)c12 ?
HEK293 cAMP ctrl: 5.0%; TSHR agonist: 15.8µM*

Results for CCC(C)(C(=O)NC1CCCCC1)N(Cc1ccco1)C(=O)c1cnccn1 (stereo not drawn) ?
Tau filament bind: -12.2%; Pol III holo inh: 2.8%; Hsp90 Hop PPI: -7.6%; HEK293 cAMP ctrl: 3.16µM*; TSHR agonist: inconclusive

Results for O=C(c1cc(C(F)(F)F)cc(C(F)(F)F)c1)N1CCC2(CC1)CCN(c1ccccn1)CC2 ?
Tau filament bind: 11.6%; Pol III holo inh: -2.2%; Hsp90 Hop PPI: -0.6%; HEK293 cAMP ctrl: 15.8µM*; TSHR agonist: inconclusive

What do the screens show for `CCC(C)(C(=O)NC1CCCCC1)N(Cc1ccco1)C(=O)CNC(=O)c1ccccc1` (stereo not drawn)?
Tau filament bind: -4.6%; Pol III holo inh: 6.1%; Hsp90 Hop PPI: -2.6%; HEK293 cAMP ctrl: inconclusive; TSHR agonist: inconclusive

Results for CCN[C@@H]1C[C@H](C)S(=O)(=O)c2sc(S(N)(=O)=O)cc21 ?
Tau filament bind: 11.6%[25.6 µM]; Pol III holo inh: 0.0%[25.6 µM]; Hsp90 Hop PPI: 0.2%[26 µM]; HEK293 cAMP ctrl: inconclusive; TSHR agonist: inconclusive

What do the screens show for `CCOC(=O)c1sc(NC(=O)c2ccc(S(=O)(=O)N3CCOCC3)cc2)cc1C`?
Tau filament bind: 54.4%; Pol III holo inh: -5.8%; Hsp90 Hop PPI: -1.2%; HEK293 cAMP ctrl: 17.3%; TSHR agonist: 6.0%

What do the screens show for `CCc1ccc(C2C(C#N)=C(N)SC(N)=C2C#N)s1`?
Tau filament bind: 25.1µM*; Pol III holo inh: -4.2%; Hsp90 Hop PPI: -16.5%; HEK293 cAMP ctrl: 17.9%; TSHR agonist: 23.6%

What do the screens show for `Cc1ccc2c(c1)NCCO2`?
Tau filament bind: 31.6µM*; Pol III holo inh: -6.7%; Hsp90 Hop PPI: -20.1%; HEK293 cAMP ctrl: -10.4%; TSHR agonist: -12.6%

What do the screens show for `Oc1c(CN2CCCCC2)cc(COCc2ccccc2)c2cccnc12`?
Tau filament bind: -11.3%; Pol III holo inh: -9.0%; Hsp90 Hop PPI: 2.51µM*; HEK293 cAMP ctrl: 5.3%; TSHR agonist: -7.9%

Results for Cc1ccc(-c2nc(CS(=O)(=O)CC(=O)N3CCCCCC3)c(C)o2)cc1 ?
Tau filament bind: 29.7%; Pol III holo inh: -4.6%; Hsp90 Hop PPI: -2.5%; HEK293 cAMP ctrl: inconclusive; TSHR agonist: inconclusive

How did Oc1ccccc1C(=S)N1CCCCC1 do in these assays?
Tau filament bind: -3.6%; Pol III holo inh: -8.7%; Hsp90 Hop PPI: -3.7%; HEK293 cAMP ctrl: -2.7%; TSHR agonist: -8.6%

What do the screens show for `CCN1C=C(Cc2cccs2)C2=C(C1)C(c1cccs1)C(C#N)=C(N)O2` (stereo not drawn)?
Tau filament bind: 3.98µM*; Pol III holo inh: -0.2%; Hsp90 Hop PPI: -22.7%; HEK293 cAMP ctrl: inconclusive; TSHR agonist: inconclusive

How did CCCCCCCCCCCCCCC1CO1 (stereo not drawn) do in these assays?
Tau filament bind: 6.4%; Pol III holo inh: -10.7%; Hsp90 Hop PPI: 0.2%; HEK293 cAMP ctrl: 21.7%; TSHR agonist: 2.4%

How did COc1ccc(CC(=O)Nc2c3c(nn2-c2cccc(C)c2C)CS(=O)(=O)C3)cc1 do in these assays?
Tau filament bind: 7.0%; Pol III holo inh: 2.5%; Hsp90 Hop PPI: -3.4%; HEK293 cAMP ctrl: 10.6%; TSHR agonist: 4.2%

What do the screens show for `O=C(Nc1ccc([N+](=O)[O-])cc1Cl)c1cc(Cl)ccc1O`?
Tau filament bind: 3.7%[25.6 µM]; Pol III holo inh: -5.4%[25.6 µM]; Hsp90 Hop PPI: -5.5%[26 µM]; HEK293 cAMP ctrl: 0.501µM*; TSHR agonist: inconclusive

What do the screens show for `CC1CCC(C(=O)O)([C@H](Br)C(=O)O)CC1` (stereo partly drawn)?
Tau filament bind: 11.1%[11.4 µM]; Pol III holo inh: -3.5%[11.4 µM]; Hsp90 Hop PPI: -2.3%[11 µM]; HEK293 cAMP ctrl: 7.3%[11.4 µM]; TSHR agonist: -2.5%[11.4 µM]

Results for COc1ccc(NCc2nnc(SCC(=O)Nc3cccc(C)c3)o2)cc1 ?
Tau filament bind: 15.8µM*; Pol III holo inh: -5.0%; Hsp90 Hop PPI: -12.2%; HEK293 cAMP ctrl: -11.9%; TSHR agonist: -2.5%

How did Cn1c(CNc2nc3ccccc3n2C)nc2ccccc21 do in these assays?
Tau filament bind: 13.8%; Pol III holo inh: 4.5%; Hsp90 Hop PPI: inconclusive; HEK293 cAMP ctrl: 5.5%; TSHR agonist: 10.3%

Results for O=C(OCc1nnc(-c2ccccc2)o1)c1ccco1 ?
Tau filament bind: -0.1%; Pol III holo inh: -2.0%; Hsp90 Hop PPI: 1.9%; HEK293 cAMP ctrl: 15.4%; TSHR agonist: 2.1%

What do the screens show for `FC(F)(F)c1ccccc1-c1ccc2ncnc(NCc3cccs3)c2c1`?
Tau filament bind: 15.3%; Pol III holo inh: 5.9%; Hsp90 Hop PPI: 1.4%; HEK293 cAMP ctrl: 10µM*; TSHR agonist: inconclusive

How did CCOc1ccc(NC(=O)c2ccco2)cc1 do in these assays?
Tau filament bind: -7.3%; Pol III holo inh: 1.1%; Hsp90 Hop PPI: -0.1%; HEK293 cAMP ctrl: -1.2%; TSHR agonist: -1.8%

How did N[C@@H](Cc1ccnnc1)C(=O)O do in these assays?
Tau filament bind: 7.4%[11.4 µM]; Pol III holo inh: -10.8%[11.4 µM]; Hsp90 Hop PPI: -6.4%[11 µM]; HEK293 cAMP ctrl: 9.0%[11.4 µM]; TSHR agonist: 2.1%[11.4 µM]

How did Cc1cc(/C=N/n2cnnc2)c(C)n1-c1cccc(Cl)c1 do in these assays?
Tau filament bind: 10.3%; Pol III holo inh: 3.3%; Hsp90 Hop PPI: -9.6%; HEK293 cAMP ctrl: -1.2%; TSHR agonist: 25.1µM*

What do the screens show for `CCCCOC(=O)CSc1nc2c(cc1C#N)C(=O)CC(C)(C)C2`?
Tau filament bind: -17.9%; Pol III holo inh: -11.4%; Hsp90 Hop PPI: 2.7%; HEK293 cAMP ctrl: 20µM*; TSHR agonist: inconclusive
